Several values for one entry are separate records, joined by “and”; a condition that tells them apart may be missing. Identical values can stand only once. Results filed as inconclusive are left out. Entries that show only a call come without a potency. Activity calls are given as the source filed them. Unless noted, the call rests on the fitted dose curve; in most records, active means well fitted curve in the direction sought with a large enough effect; inconclusive means small, poorly fitted or top-dose-only effect, or another doubt; inactive means no such curve, though single readings can be large; an effect the other way counts as inactive or inconclusive.
Columns and labels:
[1] = biological target: Calcium and integrin-binding protein 1 (Homo sapiens) (UniProt Q99828); assay: Primary qHTS for Identification of Calcium Integrin Binding Protein 1 (CIB1) Competitor (AID 1508620); conditions: CIB1-GST / FITC-alphaIIb peptide fluorescence polarization; series mostly up to 114 µM;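 further: GST tagged CIB1 binding a fluorescein labelled alphaIIb integrin peptide tracer; top concentration of the series differs between compounds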
In short: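 Fluorescence polarization competition: CIB1-GST (1 uM final) preincubated with compound 15 min at room temperature, then FITC-labeled alphaIIb peptide (100 nM final) added for another 15 min. Polarization read at Ex 480/Em 540.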

[2] = biological target: Cytochrome P450 2D6 (Homo sapiens) (UniProt P10635); assay: Cytochrome P450 family 2 subfamily D member 6 (CYP2D6) small molecule antagonists: luciferase biochemical (cell-free) qHTS assay (AID 1645840; active means well fitted curve in the direction sought with a large enough effect in the repeat runs; an effect the other way counts as inactive or inconclusive; further: nearly all actives have a fitted effect of over 55% in size; further: potency means the concentration at half of the fitted maximal effect); conditions: P450-Glo CYP2D6 enzyme, luciferin luminescence, 1 h; series mostly up to 57.4 µM
In short: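 P450-Glo luminescent screen: recombinant CYP2D6 enzyme–proluciferin substrate mix preincubated with compound 10 min at room temperature, then NADPH regeneration added for 1 h at room temperature. Detection reagent added for 20 min; luciferin light read as relative luminescence units.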

[3] = biological target: Cytochrome P450 2C9 (Homo sapiens) (UniProt P11712); assay: Cytochrome P450 family 2 subfamily C member 9 (CYP2C9) small molecule antagonists: luciferase biochemical (cell-free) qHTS assay (AID 1645842; active means well fitted curve in the direction sought with a large enough effect in the repeat runs; an effect the other way counts as inactive or inconclusive; further: potency means the concentration at half of the fitted maximal effect; nearly all actives have a fitted effect of over 55% in size); conditions: P450-Glo CYP2C9 enzyme assay, luciferin luminescence; series mostly up to 57.4 µM
In short: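 Luminescence, after 20 min with luciferin detection reagent, reflected CYP2C9 turnover during a 1 h NADPH-driven reaction at 37C. Enzyme-substrate mix contained 0.4% bovine serum albumin and was preincubated with compound 10 min at room temperature.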

[4] = Primary qHTS for inhibitors of nuclear receptor binding SET domain protein 2 (NSD2) in an isogenic RCH-ACV NSD2 p.E1099K mutant (9B) (AID 1645876); conditions: RCH-ACV NSD2 E1099K (9B) viability, CellTiter-Glo, 72 h; series mostly up to 44.9 µM; further: nearly all actives have a fitted effect of over 70% in size; further: potency means the concentration at half of the fitted maximal effect
[5] = Primary qHTS for inhibitors of nuclear receptor binding SET domain protein 2 (NSD2) in an RCH-ACV wild type WT cells (2C) (AID 1645877); conditions: RCH-ACV (leukaemia line) NSD2 WT (2C) viability, CellTiter-Glo, 72 h; series mostly up to 44.9 µM; further: nearly all actives have a fitted effect of over 70% in size; further: potency means the concentration at half of the fitted maximal effect
[6] = biological target: N-terminal Xaa-Pro-Lys N-methyltransferase 1 (Homo sapiens) (UniProt Q9BV86); assay: Confirmatory qHTS for Inhibitors of N-terminal methyltransferase 1 (NTMT1): MTaseGlo Assay (AID 1645874); conditions: NTMT1 enzyme, MTase-Glo SAH luminescence; series mostly up to 100 µM;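 further: luminescence from SAH made as NTMT1 methylates SPKRIA peptide using SAM; nearly all actives have a fitted effect of over 65% in size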
In short: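 Preincubation of NTMT1 (125 nM) plus SAM (100 uM) with test compounds lasted 15 min; methylation of 1 uM SPKRIA then proceeded 30 min in the dark at room temperature. Luciferase signal reported SAH produced.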

Chain of Cytochrome P450 2D6 (Homo sapiens) (P10635 whole entry, looked up): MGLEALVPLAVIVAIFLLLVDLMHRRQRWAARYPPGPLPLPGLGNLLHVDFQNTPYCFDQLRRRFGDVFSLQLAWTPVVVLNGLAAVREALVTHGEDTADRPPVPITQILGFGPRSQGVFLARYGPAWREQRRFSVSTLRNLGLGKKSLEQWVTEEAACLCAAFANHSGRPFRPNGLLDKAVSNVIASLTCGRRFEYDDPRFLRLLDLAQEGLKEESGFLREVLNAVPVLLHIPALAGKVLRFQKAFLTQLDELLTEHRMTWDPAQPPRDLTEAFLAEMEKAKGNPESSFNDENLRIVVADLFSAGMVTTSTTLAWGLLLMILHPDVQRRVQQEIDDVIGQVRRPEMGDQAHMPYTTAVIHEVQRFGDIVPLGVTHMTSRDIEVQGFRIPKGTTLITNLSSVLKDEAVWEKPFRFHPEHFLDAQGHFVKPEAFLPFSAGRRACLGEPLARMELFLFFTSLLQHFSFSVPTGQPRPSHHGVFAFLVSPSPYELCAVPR
Chain of Calcium and integrin-binding protein 1 (Homo sapiens) (Q99828 whole entry, looked up): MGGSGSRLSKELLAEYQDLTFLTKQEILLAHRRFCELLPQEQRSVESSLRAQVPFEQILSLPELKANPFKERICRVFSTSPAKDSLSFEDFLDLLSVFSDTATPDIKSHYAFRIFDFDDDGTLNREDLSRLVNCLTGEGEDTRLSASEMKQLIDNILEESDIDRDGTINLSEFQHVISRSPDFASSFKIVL
Chain of Cytochrome P450 2C9 (Homo sapiens) (P11712 whole entry, looked up): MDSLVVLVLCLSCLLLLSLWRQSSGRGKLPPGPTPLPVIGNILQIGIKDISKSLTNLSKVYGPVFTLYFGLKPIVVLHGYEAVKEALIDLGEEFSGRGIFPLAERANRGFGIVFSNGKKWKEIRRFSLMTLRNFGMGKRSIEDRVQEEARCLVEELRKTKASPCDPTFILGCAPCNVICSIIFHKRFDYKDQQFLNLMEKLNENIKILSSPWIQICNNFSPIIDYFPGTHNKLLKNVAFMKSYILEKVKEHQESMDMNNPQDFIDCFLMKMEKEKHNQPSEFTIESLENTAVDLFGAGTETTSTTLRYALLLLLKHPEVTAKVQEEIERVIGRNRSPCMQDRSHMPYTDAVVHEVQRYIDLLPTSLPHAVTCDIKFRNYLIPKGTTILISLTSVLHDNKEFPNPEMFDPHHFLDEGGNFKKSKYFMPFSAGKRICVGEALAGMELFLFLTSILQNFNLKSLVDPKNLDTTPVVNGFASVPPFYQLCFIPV
Chain of N-terminal Xaa-Pro-Lys N-methyltransferase 1 (Homo sapiens) (Q9BV86 whole entry, looked up): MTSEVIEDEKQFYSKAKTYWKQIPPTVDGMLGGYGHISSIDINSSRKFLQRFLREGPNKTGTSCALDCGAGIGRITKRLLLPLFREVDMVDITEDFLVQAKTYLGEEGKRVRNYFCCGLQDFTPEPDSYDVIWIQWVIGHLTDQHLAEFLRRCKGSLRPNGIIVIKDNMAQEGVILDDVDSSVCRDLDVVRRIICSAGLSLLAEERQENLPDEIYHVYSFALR

Q: With `C[C@H](Oc1cc(-n2cnc3ccc(CN4CCN(C)CC4)cc32)sc1C(N)=O)c1ccccc1C(F)(F)F` as the compound, how does the Potency [1] read?
A: inactive

Q: And the Potency [2]?
A: 21.3 µM (active)

Q: What about the Potency [3] of the same compound?
A: 6.74 µM (active)

Q: And the Potency [4]?
A: 1.15 µM (active)

Q: And the Potency [5]?
A: 1.29 µM (active)

Q: What does the source list for `O=S1(=O)CCN(Cc2cc(NCC3CCOCC3)c3[nH]c(-c4ccccc4)cc3c2)CC1`?
A: Potency [1]: inactive; Potency [2]: 12 µM (active); Potency [3]: 3.38 µM (active); Potency [5]: 10.3 µM (active)

Q: For `O=c1nc(-c2ccccn2)sc2ccccc12`, which Potency [6] is on record?
A: inactive

Q: Which Potency [6] does the source give for `Cc1ccc(NC(=O)N2CCN(c3nc(N)nc4sc(-c5cccnc5)nc34)CC2)cc1` here?
A: inactive

Q: With `N#Cc1ccc(O[C@@H]2c3ccccc3C[C@H]2N2CCC[C@@H](N)C2)c(Cl)c1` as the compound, how does the Potency [1] read?
A: inactive

Q: And the Potency [2]?
A: 0.169 µM (active)

Q: And the Potency [4]?
A: 20.5 µM (active)

Q: And the Potency [5]?
A: 18.3 µM (active)

Q: Which Potency [1] does the source give for `Cc1nc(-c2cn3c(n2)-c2ccc(-c4cnn(C(C)(C)C(N)=O)c4)cc2OCC3)n(C(C)C)n1` here?
A: inactive

Q: And the Potency [2]?
A: inactive

Q: And the Potency [4]?
A: 7.3 nM (active) and 18.6 nM (active)

Q: And the Potency [5]?
A: 5.8 nM (active) and 33.2 nM (active)

Q: For `CCC(=O)N1CCOc2c(cc(-c3ccc(OC)c(OC)c3)cc2OC[C@H]2CCCN(C)C2)C1`, which Potency [1] is on record?
A: inactive

Q: And the Potency [2]?
A: 13.5 µM (active)

Q: What about the Potency [4] of the same compound?
A: 8.17 µM (active)

Q: And the Potency [5]?
A: 7.28 µM (active)

Q: What does the source list for `CC(NC(=O)Cc1cc(F)cc(F)c1)C(=O)NC1C(=O)N(C)c2ccccc2-c2ccccc21` (stereo not drawn)?
A: Potency [1]: inactive; Potency [2]: inactive; Potency [4]: 2.58 µM (active); Potency [5]: 3.25 µM (active)

Q: What does the source list for `COc1ccc2c(c1O[C@H]1CCNC1)CCC2`?
A: Potency [1]: inactive; Potency [2]: 16.9 µM (active); Potency [4]: inactive; Potency [5]: inactive

Q: What does the source list for `CCN1CCN(Cc2ccc(C(=O)Nc3ccc(C)c(Oc4ccc5c(c4)CC(=O)N5)c3)cc2C(F)(F)F)CC1`?
A: Potency [1]: inactive; Potency [2]: 16.9 µM (active); Potency [4]: 16.3 µM (active); Potency [5]: 16.3 µM (active)

Q: Which Potency [1] does the source give for `C[C@H](Nc1ncnc2nc[nH]c12)c1cc2cccc(Cl)c2c(=O)n1-c1ccccc1` here?
A: inactive

Q: What about the Potency [2] of the same compound?
A: inactive

Q: What about the Potency [4] of the same compound?
A: 4.09 µM (active) and 372 nM (active)

Q: And the Potency [5]?
A: 7.28 µM (active) and 4.68 µM (active)

Q: With `CCn1c2ccccc2c2cc(Nc3ccnc(NCCCN4CCOCC4)n3)ccc21` as the compound, how does the Potency [1] read?
A: inactive

Q: And the Potency [2]?
A: inactive

Q: And the Potency [4]?
A: 2.9 µM (active)

Q: And the Potency [5]?
A: 8.17 µM (active)

Q: Which results are given for `CC#CCn1c(N2CCCC(N)C2)nc2c1c(=O)n(Cc1nc(C)c3ccccc3n1)c(=O)n2C` (stereo not drawn)?
A: Potency [1]: inactive; Potency [2]: inactive; Potency [4]: inactive; Potency [5]: inactive

Q: Which Potency [1] does the source give for `Cc1nc2ccc(-n3ncc(C(=O)c4cc5ccccc5[nH]4)c3N)cc2[nH]1` here?
A: inactive

Q: What about the Potency [2] of the same compound?
A: 23.9 µM (active)

Q: And the Potency [4]?
A: 3.25 µM (active) and 2.63 µM (active)

Q: And the Potency [5]?
A: 7.28 µM (active) and 4.17 µM (active)

Q: Which results are given for `C=CC(=O)N1CCN(C(=O)CNc2cc(-c3ccccc3Cl)c(Cl)cc2OC)CC1`?
A: Potency [1]: inactive; Potency [2]: 12 µM (active); Potency [5]: 16.3 µM (active)

Q: With `O=C(NCCCn1ccnc1)c1cc(-c2ccco2)on1` as the compound, how does the Potency [1] read?
A: inactive

Q: And the Potency [2]?
A: 8.49 µM (active)

Q: And the Potency [4]?
A: 14.5 µM (active)

Q: And the Potency [5]?
A: 10.3 µM (active)

Q: For `O=c1[nH]c2ccccc2n1CCN1CCN(c2cccc(C(F)(F)F)c2)CC1`, which Potency [1] is on record?
A: inactive

Q: What about the Potency [2] of the same compound?
A: 7.56 µM (active)

Q: What about the Potency [5] of the same compound?
A: inactive

Q: For `Cc1ccc(N2CCN(CCC3NC(=O)c4ccccc43)CC2)cc1C` (stereo not drawn), which Potency [1] is on record?
A: inactive

Q: And the Potency [2]?
A: inactive

Q: And the Potency [4]?
A: inactive

Q: And the Potency [5]?
A: inactive

Q: For `N[C@@H]1c2cccnc2[C@H](OC(=O)N2CCC(n3c(=O)[nH]c4ncccc43)CC2)CC[C@H]1c1cccc(F)c1F`, which Potency [1] is on record?
A: inactive

Q: And the Potency [2]?
A: 6.74 µM (active)

Q: And the Potency [4]?
A: inactive

Q: What about the Potency [5] of the same compound?
A: inactive

Q: What does the source list for `c1ccc(-c2ccc(CNc3nc(-c4ccccn4)nnc3-c3ccccc3)cc2)cc1`?
A: Potency [1]: inactive; Potency [2]: 2.68 µM (active); Potency [4]: 2.95 µM (active); Potency [5]: 2.95 µM (active)

Q: Which results are given for `CNc1cccc(CCOc2ccc3c(c2)CN(CC(F)(F)F)C(=O)[C@H](CC(=O)O)C3)n1`?
A: Potency [1]: inactive; Potency [2]: inactive; Potency [4]: inactive; Potency [5]: inactive

Q: Which Potency [1] does the source give for `COc1ccccc1N1CCN(CC(C(=O)NC(C)(C)C)c2ccccc2)CC1` (stereo not drawn) here?
A: inactive

Q: What about the Potency [2] of the same compound?
A: 1.69 µM (active)

Q: What about the Potency [4] of the same compound?
A: inactive

Q: What about the Potency [5] of the same compound?
A: inactive

Q: For `Cc1nc(NC(=O)N2CCC[C@H]2C(N)=O)sc1-c1ccnc(C(C)(C)C(F)(F)F)c1`, which Potency [1] is on record?
A: inactive

Q: And the Potency [2]?
A: inactive

Q: What about the Potency [4] of the same compound?
A: 1.63 µM (active) and 2.63 µM (active)

Q: And the Potency [5]?
A: 1.63 µM (active) and 2.95 µM (active)

Q: What does the source list for `O=C(NCC1CCN(Cc2cccc(Cl)c2)CC1)[C@@H]1CCCN(c2ncnc3c2nc2n3CCCC2)C1`?
A: Potency [1]: inactive; Potency [2]: 15.1 µM (active); Potency [4]: inactive; Potency [5]: inactive

Q: Which results are given for `C#Cc1cccc(Nc2nc3cc(C(=O)O)ccc3c3cncnc23)c1`?
A: Potency [1]: inactive; Potency [2]: inactive; Potency [4]: 4.09 µM (active); Potency [5]: 2.58 µM (active)

From PubChem BioAssay (NCATS)
